Test results as given in PubChem BioAssay AID1159580 (chemical genetic matrix, 2015).
Among all 5,500 compounds or so, about 2,000 (36%) were called active. Roughly 18% stayed inconclusive and do not appear here. No stated cut-off is given here; in the data, active means normalized growth mostly below about 0.91 (no sharp cut-off); inconclusive means no clear call, values can overlap the other calls; inactive means mostly above about 0.92. The list shows a part of the results.

Assay: chemical genetic growth profiling, strain panel (AID 1159580);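 further: tested at 20 µM; growth read once vehicle control cultures reached saturation at 30 °C; 1 = growth at the plate median or of vehicle wells; lower values mean less growth of the strain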
Settings: growth OD
[1] = S. cerevisiae deletion strains, locus YDL101C, strain DUN1, active compounds read low
[2] = S. cerevisiae deletion strains, locus YHR030C, strain SLT2, active compounds read low

Measured: normalized growth

Cc1ccccc1C(=O)N1CCc2c([nH]c3ccccc23)C1C(F)(F)F (configuration not stated)
inactive: S. cerevisiae deletion strains, locus YAR019C, strain CDC15, active compounds read low 0.982 | S. cerevisiae deletion strains, locus YBL105C, strain PKC1, active compounds read low 0.985 | S. cerevisiae deletion strains, locus YBR135W, strain CKS1, active compounds read low 0.986 | S. cerevisiae deletion strains, locus YBR136W, strain MEC1, active compounds read low 0.968 | S. cerevisiae deletion strains, locus YBR160W, strain CDC28, active compounds read low 0.988 | S. cerevisiae deletion strains, locus YDL017W, strain CDC7, active compounds read low 0.989 | S. cerevisiae deletion strains, locus YDL028C, strain MPS1, active compounds read low 0.979 | [1] 0.978 | S. cerevisiae deletion strains, locus YDL108W, strain KIN28, active compounds read low 0.98 | S. cerevisiae deletion strains, locus YDL132W, strain cdc53, active compounds read low 0.988 | S. cerevisiae deletion strains, locus YDL214C, strain PRR2, active compounds read low 0.938 | S. cerevisiae deletion strains, locus YDR052C, strain DBF4, active compounds read low 0.989 | S. cerevisiae deletion strains, locus YDR054C, strain cdc34, active compounds read low 0.976 | S. cerevisiae deletion strains, locus YDR226W, strain ADK1, active compounds read low 0.985 | S. cerevisiae deletion strains, locus YDR477W, strain SNF1, active compounds read low 0.962 | S. cerevisiae deletion strains, locus YER123W, strain YCK3, active compounds read low 0.9 | S. cerevisiae deletion strains, locus YER133W, strain GLC7, active compounds read low 0.948 | S. cerevisiae deletion strains, locus YFL009W, strain cdc4, active compounds read low 0.979 | S. cerevisiae deletion strains, locus YFL029C, strain CAK1, active compounds read low 0.972 | S. cerevisiae deletion strains, locus YFR003C, strain YPI1, active compounds read low 0.987 | S. cerevisiae deletion strains, locus YFR019W, strain FAB1, active compounds read low 0.954 | S. cerevisiae deletion strains, locus YFR028C, strain CDC14, active compounds read low 0.978 | S. cerevisiae deletion strains, locus YGR040W, strain KSS1, active compounds read low 0.927 | S. cerevisiae deletion strains, locus YGR052W, strain FMP48, active compounds read low 0.955 | S. cerevisiae deletion strains, locus YGR092W, strain DBF2, active compounds read low 0.978 | [2] 0.881 | S. cerevisiae deletion strains, locus YHR079C, strain IRE1, active compounds read low 0.878 | S. cerevisiae deletion strains, locus YHR082C, strain KSP1, active compounds read low 0.927 | S. cerevisiae deletion strains, locus YHR205W, strain SCH9, active compounds read low 0.83 | S. cerevisiae deletion strains, locus YIL147C, strain SLN1, active compounds read low 0.976 | S. cerevisiae deletion strains, locus YJL095W, strain BCK1, active compounds read low 0.908 | S. cerevisiae deletion strains, locus YJL128C, strain PBS2, active compounds read low 0.927 | S. cerevisiae deletion strains, locus YJL157C, strain FAR1, active compounds read low 0.976 | S. cerevisiae deletion strains, locus YJR016C, strain ILV3, active compounds read low 0.989 | S. cerevisiae deletion strains, locus YJR066W, strain TOR1 (second series), active compounds read low 0.934 | S. cerevisiae deletion strains, locus YJR066W, strain TOR1, active compounds read low 0.943 | S. cerevisiae deletion strains, locus YKL048C, strain ELM1, active compounds read low 0.977 | S. cerevisiae deletion strains, locus YKL067W, strain YNK1, active compounds read low 0.95 | S. cerevisiae deletion strains, locus YKL101W, strain HSL1, active compounds read low 0.909 | S. cerevisiae deletion strains, locus YKL193C, strain SDS22, active compounds read low 0.99 | S. cerevisiae deletion strains, locus YKL203C, strain TOR2, active compounds read low 1.01 | S. cerevisiae deletion strains, locus YLR133W, strain CKI1, active compounds read low 0.929 | S. cerevisiae deletion strains, locus YLR403W, strain SFP1, active compounds read low 0.93 | S. cerevisiae deletion strains, locus YML070W, strain DAK1, active compounds read low 0.905 | S. cerevisiae deletion strains, locus YMR001C, strain CDC5, active compounds read low 0.97 | S. cerevisiae deletion strains, locus YMR205C, strain PFK2 (second series), active compounds read low 0.945 | S. cerevisiae deletion strains, locus YMR277W, strain FCP1, active compounds read low 0.991 | S. cerevisiae deletion strains, locus YNL006W, strain LST8, active compounds read low 1 | S. cerevisiae deletion strains, locus YNL020C, strain ARK1, active compounds read low 0.95 | S. cerevisiae deletion strains, locus YNL161W, strain CBK1, active compounds read low 0.996 | S. cerevisiae deletion strains, locus YNL183C, strain NPR1, active compounds read low 0.894 | S. cerevisiae deletion strains, locus YNL207W, strain RIO2, active compounds read low 0.982 | S. cerevisiae deletion strains, locus YNL222W, strain SSU72, active compounds read low 0.991 | S. cerevisiae deletion strains, locus YNL307C, strain MCK1 (second series), active compounds read low 0.936 | S. cerevisiae deletion strains, locus YOL078W, strain AVO1, active compounds read low 0.991 | S. cerevisiae deletion strains, locus YOL136C, strain PFK27, active compounds read low 0.906 | S. cerevisiae deletion strains, locus YOR061W, strain CKA2, active compounds read low 0.953 | S. cerevisiae deletion strains, locus YOR119C, strain RIO1, active compounds read low 0.985 | S. cerevisiae deletion strains, locus YOR231W, strain MKK1, active compounds read low 0.891 | S. cerevisiae deletion strains, locus YOR329C, strain SCD5, active compounds read low 0.985 | S. cerevisiae deletion strains, locus YPL031C, strain PHO85, active compounds read low 0.963 | S. cerevisiae deletion strains, locus YPL153C, strain RAD53, active compounds read low 0.943 | S. cerevisiae deletion strains, locus YPL204W, strain HRR25, active compounds read low 0.945 | S. cerevisiae deletion strains, locus YPL209C, strain IPL1, active compounds read low 0.986 | S. cerevisiae deletion strains, locus YPR025C, strain CCL1, active compounds read low 0.989 | S. cerevisiae deletion strains, locus YPR106W, strain ISR1, active compounds read low 0.965 | S. cerevisiae deletion strains, locus YPR111W, strain DBF20, active compounds read low 0.966 | S. cerevisiae deletion strains, strain NNK1, active compounds read low 0.967 | S. cerevisiae deletion strains, strain TSCII, active compounds read low 0.988
active: S. cerevisiae deletion strains, locus YLR113W, strain HOG1, active compounds read low 0.799 | S. cerevisiae deletion strains, locus YPL256C, strain CLN2, active compounds read low 0.815

O=C(O)CSCC(=O)N1CCc2c([nH]c3ccccc23)C1C(F)(F)F (configuration not stated)
inactive: S. cerevisiae deletion strains, locus YAL013W, strain DEP1, active compounds read low 1.01 | S. cerevisiae deletion strains, locus YBR229C, strain ROT2, active compounds read low 1.01 | S. cerevisiae deletion strains, locus YCL061C, strain MRC1, active compounds read low 1.04 | [1] 1.01 | S. cerevisiae deletion strains, locus YDL134C, strain PPH21, active compounds read low 1 | S. cerevisiae deletion strains, locus YDR150W, strain NUM1, active compounds read low 0.936 | S. cerevisiae deletion strains, locus YEL061C, strain CIN8, active compounds read low 0.997 | S. cerevisiae deletion strains, locus YGR078C, strain PAC10, active compounds read low 1.05 | [2] 1.16 | S. cerevisiae deletion strains, locus YHR087W, strain rtc3, active compounds read low 1 | S. cerevisiae deletion strains, locus YJR043C, strain POL32, active compounds read low 1.02 | S. cerevisiae deletion strains, locus YJR075W, strain HOC1, active compounds read low 1.03 | S. cerevisiae deletion strains, locus YKL190W, strain CNB1, active compounds read low 1 | S. cerevisiae deletion strains, locus YLR039C, strain RIC1, active compounds read low 1.04 | S. cerevisiae deletion strains, locus YLR058C, strain SHM2 (second series), active compounds read low 1.02 | S. cerevisiae deletion strains, locus YLR085C, strain ARP6, active compounds read low 1.09 | S. cerevisiae deletion strains, locus YLR262C, strain YPT6, active compounds read low 1.01 | S. cerevisiae deletion strains, locus YML094W, strain GIM5, active compounds read low 1 | S. cerevisiae deletion strains, locus YMR219W, strain ESC1, active compounds read low 1.02 | S. cerevisiae deletion strains, locus YMR263W, strain SAP30, active compounds read low 1.02 | S. cerevisiae deletion strains, locus YMR307W, strain GAS1, active compounds read low 1.1 | S. cerevisiae deletion strains, locus YNL128W, strain TEP1, active compounds read low 0.987 | S. cerevisiae deletion strains, locus YNL153C, strain GIM3, active compounds read low 1.01 | S. cerevisiae deletion strains, locus YNL298W, strain CLA4 (second series), active compounds read low 1.05 | S. cerevisiae deletion strains, locus YNL322C, strain KRE1, active compounds read low 1.02 | S. cerevisiae deletion strains, locus YNR030W, strain Alg12, active compounds read low 1.02 | S. cerevisiae deletion strains, locus YOL006C, strain TOP1, active compounds read low 1.11 | S. cerevisiae deletion strains, locus YPL055C, strain LGE1, active compounds read low 0.991 | S. cerevisiae deletion strains, locus YPR135W, strain CTF4, active compounds read low 1.06 | S. cerevisiae strains, strain wild type, active compounds read low 0.993
active: S. cerevisiae deletion strains, locus YPL241C, strain CIN2, active compounds read low 1.22 [resistant]
